According to the supplement of paper PMC7366291:
Structures can show the parent of a compound that is named as a salt. ± gives the standard deviation or the standard deviation of the averaged measurements.

Legend:
Conditions in all cases: 25 µM; exposure: 24-48 hpf
[1] = system: Danio rerio Tg(wt1b:EGFP) embryo, pronephros; test: glomerular separation, fold change vs DMSO control; higher = glomeruli further apart (abnormal)
Procedure, shortened: (§1)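 Dechorionated Tg(wt1b:EGFP) zebrafish embryos were incubated at 28.5°C from 24 to 48 hpf with 25 μM compound in HEPES-buffered E3 containing 0.5% DMSO and 0.003% PTU. Distances and angles between 16 manually set points on maximum projections of dorsal pronephros images were measured in Fiji, with values over 2 SD from the feature mean excluded. Each feature is a fold change relative to the mean of same-day DMSO-treated embryos.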

[2] = system: Danio rerio Tg(wt1b:EGFP) embryo, pronephros; test: glomerular width (mean of left and right), fold change vs DMSO control; higher = wider glomerulus
Procedure, shortened: as §1

[3] = system: Danio rerio Tg(wt1b:EGFP) embryo, pronephros; test: pronephric angle neck segment to proximal convoluted tubule (mean of left and right), fold change vs DMSO control; higher = larger pronephric angle
Procedure, shortened: as §1

[4] = system: Danio rerio Tg(wt1b:EGFP) embryo, pronephros; test: fraction of imaged embryos annotated as normal kidney; higher = less nephrotoxic; extreme values may be limits of the assay
Procedure, shortened: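 Dechorionated Tg(wt1b:EGFP) zebrafish embryos were exposed in 12-well plates to 25 μM compound in 0.5% DMSO, 5 mM HEPES-buffered E3 with 0.003% PTU, from 24 to 48 hpf at 28.5°C. Tricaine-anaesthetised larvae were oriented dorsally in agarose-filled 96-well plates, and pronephroi were imaged by widefield fluorescence (470 nm, 10 z-slices). Each embryo was manually annotated from maximum projections. The read-out is the fraction of embryos per treatment assigned to the normal-kidney category.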

SMILES | glomerular separation [1] | glomerular width [2] | pronephric angle neck segment [3] | fraction of imaged embryos annotated as normal kidney [4]
COc1ccc(CCN(C)CCCC(C#N)(c2ccc(OC)c(OC)c2)C(C)C)cc1OC (stereo unspecified) [Verapamil hydrochloride] | 1.1 ± 0.41 | 0.995 ± 0.019 | 1.075 ± 0.0043 | 
CCCCC1=NC2(CCCC2)C(=O)N1Cc1ccc(-c2ccccc2-c2nnn[nH]2)cc1 [Irbesartan] | 3.04 ± 1.1 | 0.56 ± 0.11 | 1.1 ± 0.022 | 0.75
CC[C@H]1OC(=O)[C@H](C)[C@@H](O[C@H]2C[C@@](C)(OC)[C@@H](O)[C@H](C)O2)[C@H](C)[C@@H](O[C@@H]2O[C@H](C)C[C@H](N(C)C)[C@H]2O)[C@](C)(OC)C[C@@H](C)C(=O)[C@H](C)[C@@H](O)[C@]1(C)O [Clarithromycin] | 0.802 ± 0.28 | 0.909 ± 0.043 | 1.06 ± 0.039 | 1
CC(C)CN(C[C@@H](O)[C@H](Cc1ccccc1)NC(=O)O[C@H]1CO[C@H]2OCC[C@H]21)S(=O)(=O)c1ccc(N)cc1 [Darunavir] | 1.16 ± 0.42 | 0.976 ± 0.018 | 0.9599 ± 0.0035 | 
Nc1nc2n[nH]nc2c(=O)[nH]1 [Azaguanine-8] | 0.905 ± 0.36 | 1 ± 0.058 | 0.984 ± 0.02 | 0.833
COc1cc(C)nc(-n2nc(C)cc2OC)n1 [Epirizole] | 1.39 ± 0.73 | 0.957 ± 0.021 | 1.03 ± 0.027 | 0.75
O=C(O)c1cn(C2CC2)c2cc(N3CCNCC3)c(F)cc2c1=O [Ciprofloxacin hydrochloride monohydrate] | 0.914 ± 0.36 | 0.94012 ± 0.00024 | 0.988 ± 0.023 | 0.833
CN(Cc1cnc2nc(N)nc(N)c2n1)c1ccc(C(=O)N[C@@H](CCC(=O)O)C(=O)O)cc1 (racemic) [Amethopterin (R,S)] | 1.29 ± 0.49 | 0.996 ± 0.022 | 1.03 ± 0.036 | 0.75
CCOc1ccc2nc(S(N)(=O)=O)sc2c1 [Ethoxzolamide] | 2.05 ± 1.5 | 1.08 ± 0.0034 | 1.2306 ± 0.00079 | 
CC(C)c1ccc2oc3nc(N)c(C(=O)O)cc3c(=O)c2c1 [Amlexanox] | 1.84 ± 0.69 | 1.04 ± 0.036 | 0.955 ± 0.017 | 
OCCN1C[C@H](O)[C@@H](O)[C@H](O)[C@H]1CO [Miglitol] | 1.12 ± 0.48 | 0.995 ± 0.011 | 0.982 ± 0.0086 | 0.909
Cc1scc2c1N(C(=O)CN1CCN(C)CC1)c1ccccc1NC2=O [Telenzepine dihydrochloride] | 0.967 ± 0.17 | 0.937 ± 0.032 | 0.963 ± 0.01 | 1
CCC(C)(C)C(=O)O[C@H]1C[C@@H](C)C=C2C=C[C@H](C)[C@H](CC[C@@H]3C[C@@H](O)CC(=O)O3)[C@H]21 [Simvastatin] | 4.7 ± 1.8 | 0.658 ± 0.034 | 1.8 ± 0.065 | 
O=C1Cc2cc(CCN3CCN(c4nsc5ccccc45)CC3)c(Cl)cc2N1 [Ziprasidone  Hydrochloride] | 1.5 ± 0.53 | 1.03 ± 0.025 | 1.05 ± 0.04 | 0.833
CCN(CC)CCCC(C)Nc1c2ccc(Cl)cc2nc2ccc(OC)cc12 (stereo unspecified) [Quinacrine dihydrochloride hydrate] | 0.766 ± 0.2 | 1.01 ± 0.016 | 0.971 ± 0.021 | 0.75
CCN1CCC[C@H]1CNC(=O)c1c(OC)ccc(Br)c1OC [Remoxipride Hydrochloride] | 0.777 ± 0.38 | 1.02 ± 0.08 | 0.976 ± 0.032 | 0.917
NC(=O)C(c1ccccc1)(c1ccccc1)[C@@H]1CCN(CCc2ccc3c(c2)CCO3)C1 [Darifenacin hydrobromide] | 0.963 ± 0.39 | 1.09 ± 0.019 | 1 ± 0.029 | 
CC(=O)Oc1cccc2c1C(=O)c1c(OC(C)=O)cc(C(=O)O)cc1C2=O [Diacerein] | 0.691 ± 0.2 | 1.1 ± 0.046 | 1.02 ± 0.021 | 0.833
CCOC(=O)N1CCC(=C2c3ccc(Cl)cc3CCc3cccnc32)CC1 [Loratadine] | 1.4 ± 0.98 | 0.989 ± 0.055 | 1.1 ± 0.021 | 
N=C(N)NCCN1CCCCCCC1 [Guanethidine sulfate] | 0.862 ± 0.46 | 1.04 ± 0.04 | 0.958 ± 0.035 | 0.917

SMILES | glomerular separation [1] | glomerular width [2] | pronephric angle neck segment [3] | fraction of imaged embryos annotated as normal kidney [4]
C[C@H](N)[C@H](O)c1cccc(O)c1 [Metaraminol bitartrate] | 0.797 ± 0.44 | 0.961 ± 0.083 | 0.771 ± 0.017 | 0.667
Clc1ccc2c(c1)CCc1cccnc1C2=C1CCNCC1 [Desloratadine] | 0.811 ± 0.28 | 0.94 ± 0.011 | 1.06 ± 0.044 | 0.917
CN1CCC(=C2c3ccccc3CC(=O)c3sccc32)CC1 [Ketotifen fumarate] | 0.991 ± 0.29 | 1.06 ± 0.027 | 0.948 ± 0.013 | 0.833
CN[C@@H]1[C@H](O[C@H]2[C@H](O[C@H]3[C@H](O)[C@@H](O)[C@H](N=C(N)N)[C@@H](O)[C@@H]3N=C(N)N)O[C@@H](C)[C@]2(O)C=O)O[C@@H](CO)[C@H](O)[C@H]1O [Streptomycin sulfate] | 0.691 ± 0.22 | 1.08 ± 0.098 | 0.959 ± 0.043 | 0.917
Cc1[nH]cnc1CN1CCc2c(c3ccccc3n2C)C1=O [Alosetron hydrochloride] | 0.809 ± 0.28 | 1.027 ± 0.0085 | 0.977 ± 0.015 | 0.917
COc1ccc(C(=O)c2ccccc2)c(O)c1 [Oxybenzone] | 0.878 ± 0.34 | 1.09 ± 0.026 | 1.03 ± 0.02 | 0.833
Cc1ccc(/C(=C\CN2CCCC2)c2ccccn2)cc1 [Triprolidine hydrochloride] | 0.823 ± 0.16 | 1.035 ± 0.0046 | 1.04 ± 0.045 | 0.917
Clc1ccc(CCC(Cn2ccnc2)Sc2c(Cl)cccc2Cl)cc1 (stereo unspecified) [Butoconazole nitrate] | 2.43 ± 1.2 | 0.767 ± 0.047 | 1.25 ± 0.056 | 0
CC(C)(Oc1ccc(CCNC(=O)c2ccc(Cl)cc2)cc1)C(=O)O [Bezafibrate] | 0.842 ± 0.27 | 0.988 ± 0.072 | 0.966 ± 0.0086 | 0.917
Oc1ccc(OCc2ccccc2)cc1 [Monobenzone] | 2.85 ± 1.3 | 0.753 ± 0.068 | 1.21 ± 0.018 | 0.25
N[C@@H](Cc1cc(I)c(Oc2ccc(O)c(I)c2)c(I)c1)C(=O)O [Liothyronine] | 0.912 ± 0.45 | 0.9338 ± 0.0093 | 1.01 ± 0.018 | 
CN(C)CCCN1c2ccccc2Sc2ccc(C(F)(F)F)cc21 [Triflupromazine hydrochloride] | 0.863 ± 0.37 | 1.033 ± 0.0067 | 0.954 ± 0.014 | 
CC1(C)[C@H](C(=O)O)N2C(=O)C[C@H]2S1(=O)=O [Sulbactam] | 0.653 ± 0.18 | 1.07 ± 0.04 | 0.952 ± 0.039 | 
O=c1[nH]c(=O)n([C@H]2C[C@H](O)[C@@H](CO)O2)cc1C(F)(F)F [Trifluridine] | 0.965 ± 0.28 | 0.9839 ± 0.0047 | 0.99 ± 0.013 | 0.917
CC(C)(Oc1ccc(Cl)cc1)C(=O)O [Clofibric acid] | 1.17 ± 0.56 | 0.927 ± 0.036 | 1.001 ± 0.0094 | 0.667
COc1cc(C(=O)NC2CCCNC2)cc(OC)c1OC (stereo unspecified) [Troxipide] | 1.14 ± 0.54 | 0.976 ± 0.011 | 0.953 ± 0.027 | 0.917
O=c1[nH]cc(F)c(=O)[nH]1 [5-fluorouracil] | 0.802 ± 0.22 | 1.02 ± 0.042 | 1.024 ± 0.0061 | 0.75
Cc1cccc(N(C)C(=S)Oc2ccc3ccccc3c2)c1 [Tolnaftate] | 2.28 ± 1.3 | 0.952 ± 0.03 | 1.05 ± 0.065 | 0.75
CC(C(=O)O)c1cccc(C(=O)c2ccccc2)c1 (stereo unspecified) [Ketoprofen] | 1.58 ± 0.77 | 0.83 ± 0.037 | 1.1 ± 0.028 | 
CC(c1cc2ccccc2s1)N(O)C(N)=O (stereo unspecified) [Zileuton] | 1.25 ± 0.57 | 0.993 ± 0.02 | 1.11 ± 0.072 | 0.667

SMILES | glomerular separation [1] | glomerular width [2] | pronephric angle neck segment [3] | fraction of imaged embryos annotated as normal kidney [4]
C=CCOC(Cn1ccnc1)c1ccc(Cl)cc1Cl (stereo unspecified) [Enilconazole] | 0.575 ± 0.22 | 1.12 ± 0.024 | 1.1 ± 0.062 | 1
Nc1nc2c(ncn2COCCO)c(=O)[nH]1 [Acyclovir] | 1.05 ± 0.49 | 1.06 ± 0.041 | 0.888 ± 0.022 | 0.583
CC(C)(C)NCC(O)c1cc(O)cc(O)c1 (stereo unspecified) [Terbutaline hemisulfate] | 1.1 ± 0.36 | 1 ± 0.029 | 1.01 ± 0.039 | 0.75
COC(c1ccccc1)(c1ccccc1)[C@H](Oc1nc(C)cc(C)n1)C(=O)O [Ambrisentan] | 0.883 ± 0.35 | 0.873 ± 0.017 | 1.09 ± 0.018 | 0.833
CCn1cc(C(=O)O)c(=O)c2cc(F)c(N3CCNC(C)C3)c(F)c21 (stereo unspecified) [Lomefloxacin hydrochloride] | 1.54 ± 1.1 | 0.974 ± 0.12 | 1.12 ± 0.037 | 0.5
Cc1c(F)c(N2CCNC(C)C2)cc2c1c(=O)c(C(=O)O)cn2C1CC1 (stereo unspecified) [Grepafloxacin] | 0.897 ± 0.35 | 1.033 ± 0.0021 | 0.985 ± 0.013 | 0.75
CNCCC=C1c2ccccc2CCc2ccccc21 [Nortriptyline hydrochloride] | 1.04 ± 0.35 | 0.9614 ± 0.0024 | 1.03 ± 0.011 | 0.833
CN(C)C(=N)NC(=N)N [Metformin hydrochloride] | 0.804 ± 0.19 | 0.93 ± 0.035 | 1.08 ± 0.042 | 0.833
O=C(N/N=C/c1ccc([N+](=O)[O-])o1)c1ccc(O)cc1 [Nifuroxazide] | 0.916 ± 0.47 | 1.02 ± 0.041 | 0.964 ± 0.028 | 0.833
CC(C)(C)C(=O)OCOC(=O)[C@@H]1N2C(=O)[C@@H](/N=C/N3CCCCCC3)[C@H]2SC1(C)C [Pivmecillinam hydrochloride] | 0.772 ± 0.17 | 1.101 ± 0.0091 | 1.04 ± 0.012 | 0.75
N=C(N)c1ccc(OCCCCCOc2ccc(C(=N)N)cc2)cc1 [Pentamidine isethionate] | 0.801 ± 0.21 | 0.99 ± 0.024 | 0.982 ± 0.02 | 1
CN(C)CCN(Cc1ccc(Cl)cc1)c1ccccn1 [Chloropyramine hydrochloride] | 0.981 ± 0.57 | 1.07 ± 0.064 | 0.964 ± 0.016 | 0.917
C=CC1=C(C(=O)O)N2C(=O)[C@@H](NC(=O)/C(=N\O)c3csc(N)n3)[C@H]2SC1 [Cefdinir] | 0.772 ± 0.34 | 1.04 ± 0.029 | 1.003 ± 0.0083 | 1
S=c1[nH]cnc2nc[nH]c12 [Mercaptopurine] | 0.832 ± 0.28 | 0.991 ± 0.088 | 0.992 ± 0.07 | 0.75
CC1(C)O[C@@H]2[C@@H](CO[C@@]3(COS(N)(=O)=O)OC(C)(C)O[C@@H]23)O1 [Topiramate] | 1.18 ± 0.51 | 1.086 ± 0.0046 | 1 ± 0.025 | 0.583
Clc1ccc(COC(Cn2ccnc2)c2ccc(Cl)cc2Cl)c(Cl)c1 (stereo unspecified) [Miconazole] | 3.42 ± 1.6 | 0.865 ± 0.069 | 1.481 ± 0.012 | 0.0909
Nc1ccc(S(=O)(=O)Nc2ccccn2)cc1 [Sulfapyridine] | 0.906 ± 0.35 | 1.07 ± 0.03 | 1 ± 0.083 | 0.75
CC(=O)Nc1c(I)c(C(=O)N[C@H]2C(O)O[C@H](CO)[C@@H](O)[C@@H]2O)c(I)c(N(C)C(C)=O)c1I (stereo partly specified) [Metrizamide] | 0.874 ± 0.3 | 1.11 ± 0.1 | 0.988 ± 0.025 | 0.833
